40 sequences from the supplement of paper PMC6555819 can be followed below.

In the first test the test system is RARa homodimer (NR concentration 270 nM). As to the kind of experiment: PBM binding z-score (relative to random genomic background probes); higher = stronger binding; sequences stand for … in GC…GCGATTGACAGCGTAGAATGAAGG
In outline:
(§1)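 Antibodies against each partner of ligand-free nuclear receptor dimers (one per run) detected binding on custom Agilent 4×180K protein-binding microarrays after 1 h incubation. The double-stranded probes had 34-nt variable regions carrying direct-repeat seeds, single-nucleotide variants, half-site ablations and random human genomic background sequences. Binding z-scores, from regression-normalized fluorescence, use the random background probes as reference.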
In turn, CCTCCTAGGTCATGGTCAGCTAATCTACAGTATG displayed a PBM binding z-score of 1.05.
Same read-out and setting: then CCAGACAGGTGAAAGGTAACACAGTCTGGTACGC, with 0.436.
For the sequence AGAACGAGGGCAATGAGTTGATAGCGCGGGTGGC, the PBM binding z-score is -1.01.
On the same count and under the same terms, the same measure for ATATGTAGGTTATCGGGTCAATCAGTTTGCGCAT: 1.3.
ACAGACAGATGAGTGAAGGTAACTCAGCTGGACG displayed a PBM binding z-score of 0.524.
On the same count and under the same terms, then GCAGACAGGTGAAAAGCAGGTAACTCAGGGTGGC, with -0.401.
On the same count and under the same terms, then TCGAGTAGGTTACCAAGGGGGCATTCAGCTTTCT, with -0.167; and GCGACTGGGGCAAAGCAGGTTACCAAAAGGTTGG, with -0.773.
Still for that read-out and setting: the same measure for ATATGTAGGTTACATCCAGGTCATTCAGGCTATG: 1.06.
For the sequence CCTACTGGGCCAAATGTCATTGATTCCAATGCTC, the PBM binding z-score was -0.233.
On the same count and under the same terms, then ACTGTTAGTTGACTTAGGGCAACCGATACGACGC, with 0.354; and ATCTAAAGGTCGAGGTGAGTATAGAGAAAGGGAA, with 1.18; and CCTAGTTGGTCAAGGGCACACACGCTATAGGTAC, with 1.05.
On to TCTTGTAGATCAACAGGAGGCTAAGAAAGATCGA, for which the PBM binding z-score was -0.265.
TCATATAGGTAAACAGGTGAAAATCCGTAAGTTA came in with a PBM binding z-score of 1.83.
In turn, CGTCCAAGGTCTATGCTAGGTCAGTGAAAGCATT yielded a PBM binding z-score of 0.289.
The same measure, in the same setting: the same measure for CGTCCAAGGTCAAGGTCAGTGGAAGAGACTCGAA: 0.944; for AGAATGAGGTTATTAAGTTCAGGGAATTGCGGTC: 0.854; for CCTTACGGGTCACTCCAGGTAATAGCATCGGAGT: 0.163.
ATCGAAAGGACGACGAGGTGAGTATACACCGTTT registered a PBM binding z-score of 0.198.
CGTCCAAGGTCATAGGAGGTCAGTGAAGACAGAT displayed a PBM binding z-score of 1.77.
Regarding GATACAGGGTCAAGGCCAGAGAACGCGTATTGAT, the PBM binding z-score worked out at 1.07.
On the same count and under the same terms, then TCTATTAGTTGAAAGGCAACCGACGAGTCCGTTT, with 1.11; and CCGACTGGGGCAAAGGTTACCATCCTCAGTACGA, with -0.46.
Same read-out and setting: the same measure for TCTTGTAGATCAAGCAGGATAAGAAAGCCTGAGT: 0.37; for AGACCGAGGGCACGCTGAGTTGATAGCAGAGTAG: -0.487; for TCTAGTTGGTCACCGAGGTCACACACGACGGGTA: 1.78.
Same read-out and setting: then CGTGCAAGGTCAGCAGGTCAGTGAAAGCGACGTG, with 0.769; and CCTCGCAGGACAACAGGAGGTCAGAGCTGCCAGA, with -0.0612; and ATCTCTAGATAAAAGTTCAGTGAATCCCGAGGAT, with 0.594.
In turn, CCTAGCAGGCCAGGGTCAATCAAGCATTTCGCTT showed a PBM binding z-score of 0.17.
Take TCTTGTACATCAAAGGTTAAGAAAGCCGAAGCCT: the PBM binding z-score came to 0.601.
The same measure, in the same setting: then ACTATTAGTTGAGACGAGGGCAACCGTTAGGTTG, with -0.132; and AGAATGAGGTTATTAAGATCAGGCAATTGCGGTC, with 0.167.
GCATATAGATAATACAAGGTGAAAGTCCGATTGT: the PBM binding z-score was found to be 0.194.
In turn, GCTTGTAGATCAAGGTTAGGAAAGACTAAGCTAA yielded a PBM binding z-score of -0.3.
On the same count and under the same terms, then AGAATGATGTTATTAAGATCAGGGAATTGCGGTC, with 0.841; and CCGACTGGGGCAAAGGTTACCATTCTCAGTACGA, with -0.539.
The same measure, in the same setting: then ATATGTAGGTTATCGGGTCATTTAGTTTGCGCAT, with 1.47; and TCATATAGGTAAATGCTAGGTTAAAGTCCGATCT, with 1.88.

Another test has as its system RARb:RXRa (NR concentration 270 nM, RXRa partner concentration 90 nM). The description is as above. The gist of the method:
as §1
In turn, CCTCCTAGGTCATGGTCAGCTAATCTACAGTATG returned a PBM binding z-score of 4.02.
CCAGACAGGTGAAAGGTAACACAGTCTGGTACGC had a PBM binding z-score of 1.36.
AGAACGAGGGCAATGAGTTGATAGCGCGGGTGGC returned a PBM binding z-score of 1.96.
The same measure, in the same setting: then ATATGTAGGTTATCGGGTCAATCAGTTTGCGCAT, with 2.86; and ACAGACAGATGAGTGAAGGTAACTCAGCTGGACG, with -0.14.
Still for that read-out and setting: the same measure for GCAGACAGGTGAAAAGCAGGTAACTCAGGGTGGC: 0.42.
Still for that read-out and setting: the same measure for TCGAGTAGGTTACCAAGGGGGCATTCAGCTTTCT: 1.98.
In turn, GCGACTGGGGCAAAGCAGGTTACCAAAAGGTTGG returned a PBM binding z-score of 1.02.
For ATATGTAGGTTACATCCAGGTCATTCAGGCTATG, the PBM binding z-score came to 2.53.
Regarding CCTACTGGGCCAAATGTCATTGATTCCAATGCTC, the PBM binding z-score amounted to 0.654.
Same read-out and setting: then ACTGTTAGTTGACTTAGGGCAACCGATACGACGC, with 1.04; and ATCTAAAGGTCGAGGTGAGTATAGAGAAAGGGAA, with 4.33; and CCTAGTTGGTCAAGGGCACACACGCTATAGGTAC, with 1.98.
Same read-out and setting: the same measure for TCTTGTAGATCAACAGGAGGCTAAGAAAGATCGA: -0.249; for TCATATAGGTAAACAGGTGAAAATCCGTAAGTTA: 0.846; for CGTCCAAGGTCTATGCTAGGTCAGTGAAAGCATT: 1.62.
Same read-out and setting: then CGTCCAAGGTCAAGGTCAGTGGAAGAGACTCGAA, with 5.61; and AGAATGAGGTTATTAAGTTCAGGGAATTGCGGTC, with 2.35; and CCTTACGGGTCACTCCAGGTAATAGCATCGGAGT, with 3.72.
The sequence ATCGAAAGGACGACGAGGTGAGTATACACCGTTT had a PBM binding z-score of 1.1.
With CGTCCAAGGTCATAGGAGGTCAGTGAAGACAGAT, the PBM binding z-score is 5.4.
Still for that read-out and setting: the same measure for GATACAGGGTCAAGGCCAGAGAACGCGTATTGAT: 4.49.
Still for that read-out and setting: the same measure for TCTATTAGTTGAAAGGCAACCGACGAGTCCGTTT: 0.44; for CCGACTGGGGCAAAGGTTACCATCCTCAGTACGA: 2.39; for TCTTGTAGATCAAGCAGGATAAGAAAGCCTGAGT: -0.349.
Same read-out and setting: then AGACCGAGGGCACGCTGAGTTGATAGCAGAGTAG, with 2.61; and TCTAGTTGGTCACCGAGGTCACACACGACGGGTA, with 3.92.
Take CGTGCAAGGTCAGCAGGTCAGTGAAAGCGACGTG: the PBM binding z-score amounted to 5.35.
Same read-out and setting: then CCTCGCAGGACAACAGGAGGTCAGAGCTGCCAGA, with 2.28; and ATCTCTAGATAAAAGTTCAGTGAATCCCGAGGAT, with 2.13.
Consider CCTAGCAGGCCAGGGTCAATCAAGCATTTCGCTT, for which the PBM binding z-score turned out to be 2.72.
The sequence TCTTGTACATCAAAGGTTAAGAAAGCCGAAGCCT showed a PBM binding z-score of 2.15.
Sequence ACTATTAGTTGAGACGAGGGCAACCGTTAGGTTG gave a PBM binding z-score of 1.1.
In the case of AGAATGAGGTTATTAAGATCAGGCAATTGCGGTC, the PBM binding z-score was found to be 1.33.
On the same count and under the same terms, the same measure for GCATATAGATAATACAAGGTGAAAGTCCGATTGT: 0.165; for GCTTGTAGATCAAGGTTAGGAAAGACTAAGCTAA: 0.336; for AGAATGATGTTATTAAGATCAGGGAATTGCGGTC: -0.333.
On the same count and under the same terms, the same measure for CCGACTGGGGCAAAGGTTACCATTCTCAGTACGA: 2.39.
On the same count and under the same terms, then ATATGTAGGTTATCGGGTCATTTAGTTTGCGCAT, with 2.56; and TCATATAGGTAAATGCTAGGTTAAAGTCCGATCT, with 0.735.
